# ROMK primary: modulates human ROMK potassium channel activity. P48048. Tet-inducible ROMK, thallium flux fluorescence; actives lie on both sides. B-score at 10 µM. 130,000 tested, 2% active;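 active = signal ratio slope over the read window, or its plate-corrected B-score, at least 3 SD from the plate mean, either direction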;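 note: B-score of the F/F0 ratio slope over 7 to 12 s after thallium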
# Target sequence (P48048 whole entry, looked up): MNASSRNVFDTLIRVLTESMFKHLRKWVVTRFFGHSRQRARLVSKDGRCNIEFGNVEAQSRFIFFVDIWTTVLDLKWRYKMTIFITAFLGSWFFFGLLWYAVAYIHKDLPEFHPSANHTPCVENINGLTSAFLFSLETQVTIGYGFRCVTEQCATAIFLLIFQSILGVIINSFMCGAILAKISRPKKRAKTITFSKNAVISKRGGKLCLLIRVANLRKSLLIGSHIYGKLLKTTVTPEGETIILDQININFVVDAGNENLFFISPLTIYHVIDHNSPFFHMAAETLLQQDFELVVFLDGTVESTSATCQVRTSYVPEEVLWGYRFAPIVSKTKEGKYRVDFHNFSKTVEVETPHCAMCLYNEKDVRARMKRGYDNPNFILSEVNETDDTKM
# Lmaj promast: reduces viability of Leishmania major promastigotes; resazurin fluorescence viability; inhibition, % at 10 µM; 200,000 tested, 9% active; in the data active = inhibition above about 50%;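 note: promastigotes grown with compound for 44 hours at 28 °C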
# Insulin prom up: MIN6 insulin promoter up-regulation; 190,000 tested, 0.3% active; MIN6 insulin promoter-GFP reporter, high-content imaging; hits give high values; AID 1625; z-score at 5 µM;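 active = z-score above 3 at 5 µM with at least 500 cells counted in the well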
# Cl transport mod: modulators of human KCC2 chloride dependent transport. B-score of Tl+ flux slope (higher = more flux/activation; lower = inhibition) at 10 µM. Q9H2X9. KCC2 cells, thallium flux FluoZin-2 fluorescence. 190,000 tested, 2.2% active. AID 1456;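 active = thallium flux slope and its plate-corrected score both differing from the plate sample mean at a set confidence after two filtering rounds, in either direction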;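 note: slope of fluorescence scaled to starting intensity during 10 to 20 s after thallium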
# WT yeast gro inh: growth inhibition of WT yeast, mitochondrial fusion screen | mitochondrial fusion phenotypic screen, WT strain | inhibition, % at 10 µM | 190,000 tested, 2.1% active | AID 1362; in the data active = inhibition above about 58%; tested in S. cerevisiae
# INS promoter inh: TRM-6 insulin promoter activity inhibition. TRM-6 cells (human fetal islet line), insulin promoter-eGFP reporter, imaging; reporter expression induced with tamoxifen. inhibition, % at 2 µM. 130,000 tested, 0.9% active. AID 1273;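 active = inhibition above the mean plus 3 SD, with well images judged a real hit on visual review, cut at about 60% in these data, passing the limit was not always enough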
# Starred values were filed as active, the others as inactive; · = no result shown. The list is not random: actives were taken first. Their share in the collection is about 12%.
SMILES,ROMK primary,Lmaj promast,Insulin prom up,Cl transport mod,WT yeast gro inh,INS promoter inh
O=C1CC(C(=O)Nc2ccc(F)cc2)S/C(=N\N=C\c2ccco2)N1 (centres undefined),0.644,7.7,0.15,-0.477,5.4,10.0
CC(C)c1ccccc1NC(=S)NC1CCN(Cc2ccccc2)CC1,·,74.4*,-0.3,-1.56,3.2,·
Cc1cccc(OCc2nc(C)cc(=O)[nH]2)c1,-0.646,-5.4,-0.05,-0.377,-2.7,-218.8
O=C(Nc1cccc(S(=O)(=O)NC2=NCCCCC2)c1)c1cccnc1Cl,·,·,-0.2,-0.035,·,·
CC(C)(C)c1cc(/C=N/O)cc(C(C)(C)C)c1O,-1.79,11.8,-1.28,-0.852,79.8*,27.8
CCCCn1cnc2sc(-c3ccccc3)cc2c1=O,·,7.4,·,·,-7.2,28.6
COCCn1c(Cc2ccccc2)nnc1SCc1ccc([N+](=O)[O-])cc1,-0.49,51.5*,-0.92,-0.148,-1.9,2.7
CCc1ccccc1NC(=O)C(CC)Sc1nc2cc3c(cc2c(=O)n1Cc1ccco1)OCO3 (centres undefined),·,100.3*,-0.37,-1.84,9.5,-100.0
N#Cc1nc(-c2ccco2)oc1NCc1cccnc1,-0.0782,-1.0,0.1,·,-5.9,7.1
COc1cc(/C=N/n2cnnc2)ccc1Oc1nc(Cl)ncc1F,-0.0946,0.3,-0.26,0.0403,-1.5,18.2
C/C(N)=C(/C#N)C(=O)CSc1n[nH]c(-c2ccccc2Br)n1,-0.321,10.1,1.56,·,1.1,·
Clc1cc(Br)ccc1OCCOCCN1CCOCC1,-0.361,96.0*,-0.83,·,9.1,-50.0
CC(=O)Nc1ccccc1/C=C/c1ccc2c(C)cc(C)c(O)c2n1,0.0204,-4.0,0.09,0.139,77.3*,-23.5
O=c1c2cccnc2[nH]c(=S)n1CCCN1CCN(c2ccc(F)cc2)CC1,0.0375,9.4,0.11,5.98*,4.7,-89.5
CCOC(=O)C1(Cc2ccccc2)CCN(Cc2csc(C(C)=O)c2)CC1,-0.41,85.7*,-0.64,-0.207,6.8,·
O=c1c2ccccc2[nH]c(=S)n1CCCN1CCN(C2CCCCC2)CC1,-0.449,97.6*,0,2.29,-4.6,12.5
Cn1c(SCC(=O)O)nnc1C1CCCCC1,·,-4.1,0.01,1.76,1.3,83.3*
Cc1sc2ncnc(N3CCC(C(=O)Oc4cccc(Cl)c4Cl)CC3)c2c1C,-0.351,-1.2,0.12,0.593,23.2,0.0
COc1ccc2[nH]c(=O)c(CN(CCCN(C)C)C(=O)Nc3ccccc3)cc2c1,-0.0456,13.7,0.41,·,3.1,42.9
CC1(C)Cc2ccccc2C(NNC(=O)c2ccccc2)=N1,0.467,-3.9,-0.45,-0.0655,-4.7,-9.1
O=S(=O)(NCC(Nc1ccc(Cl)cc1)c1ccccc1)c1ccc(Cl)cc1 (centres undefined),0.212,58.3*,0.61,0.000157,74.1*,-22.2
COCCNC(=O)Cn1c(=O)n(Cc2ccco2)c(=O)c2ccccc21,·,2.1,0.61,0.469,12.0,85.7*
CN(C)C(CNC(=S)Nc1cccc(Cl)c1)c1ccccc1 (centres undefined),-0.654,23.0,·,0.0775,18.1,-35.0
CCc1ccc(N2C(=O)/C(=C/c3cccs3)N(CC(=O)OC)C2=S)cc1,·,-0.4,·,1.58,·,-22.2
COc1ccc(-n2c(Cc3cccn3C)nnc2SCC(=O)Nc2ccccc2C)cc1,·,3.5,0.11,0.285,5.2,·
SMILES,ROMK primary,Lmaj promast,Insulin prom up,Cl transport mod,WT yeast gro inh,INS promoter inh
CC1(C)CC(=O)C2=C(C1)OC(N)=C(C#N)C2c1ccc[nH]1 (centres undefined),-0.222,-4.4,-0.09,-0.0488,11.3,-21.4
O=C(CN1CCN(Cc2ccccc2Cl)C1=O)NCc1cccnc1,-0.409,·,-0.7,-0.48,·,·
O=c1ccnc(Nc2ccc3c(c2)OCCO3)[nH]1,-0.18,-2.3,3.66*,2.24,-6.4,·
Cc1ccc(C(c2c(C)n(C)n(-c3ccccc3)c2=O)c2c(C)n(C)n(-c3ccccc3)c2=O)s1,-0.259,93.6*,-0.73,-0.552,-5.6,·
O=C(O)c1ccc(-n2nnnc2Oc2ccccc2C(=O)N2CCOCC2)cc1,·,-5.9,1.45,0.876,-5.4,35.1
Cc1nn(-c2ccccc2)c(Cl)c1/C=C1\C(=O)N(C)C(=S)N1C,-0.165,-1.5,-1.67,-0.526,17.4,25.0
NC(=S)N/N=C\c1c(OCc2ccccc2Cl)ccc2ccccc12,0.784,63.7*,-2.01,-0.0192,61.2*,·
COc1ccc(CN2CCC(CO)(Cc3ccccc3)CC2)cc1Cn1cccn1,-2.62,5.9,-0.54,0.138,10.8,·
CCC(c1nnnn1Cc1cccs1)N1CCN(C(=O)c2ccco2)CC1 (centres undefined),-0.443,4.3,-0.06,0.338,-2.4,·
OC1(c2cccc(F)c2)CCN(Cc2ccncc2)CC1,-0.37,93.6*,-0.01,·,7.1,14.3
C=CCn1c(SC)nc2sc3c(c2c1=O)CCc1ccccc1-3,-0.176,54.4*,-0.33,0.568,16.9,-33.3
CC1(C)C2CCC1(C)C(OC(=O)CSc1nc(N)cc(=O)[nH]1)C2 (centres undefined),·,11.4,-0.86,-0.504,-7.6,2.7
Fc1ccc(NCc2nnc(SCc3nnc(-c4ccccc4)o3)n2CC2CCCO2)cc1 (centres undefined),·,-3.2,0.02,0.369,4.4,-27.5
CC(CCc1ccccc1)NC(=O)C1CCN(S(=O)(=O)N2CCOCC2)CC1 (centres undefined),-0.333,-5.0,0.51,-0.815,-3.4,-105.6
Cc1ccc(S(=O)(=O)N(C)C)cc1NC(=O)c1cccs1,-0.0375,·,-0.96,-0.0224,·,·
O=C(/C=C/c1ccc(F)cc1)c1ccccc1Br,-1.52,94.0*,-0.24,-2.94,81.5,-8.8
COc1ccc(C)c2sc(N(CCCN(C)C)C(=O)c3ccc(S(=O)(=O)N(C)C)cc3)nc12,0.031,73.5*,·,0.482,-0.3,-25.0
O=C1CCC/C1=C/Nc1ccc(Cl)cc1,-0.293,3.3,-0.52,-2.01,-1.6,82.3*
FC(F)(F)c1ccccc1CN1CCN(C2CCCCCC2)CC1,·,97.2*,-0.1,0.66,19.3,0.0
CCOC(=O)C1(Cc2cccc(F)c2)CCN(Cc2cnn(CC)c2C)CC1,·,69.1*,0.72,0.135,-6.4,-33.3
Cc1cccc(N2NC(=O)/C(=C/c3ccc(-c4ccc(Cl)c(C(=O)O)c4)o3)C2=O)c1,0.939,-9.8,2.54,-0.047,-0.9,-8.1
CCOc1ccc(NC(=O)c2nsc(Cl)c2Cl)cc1,1.11,-3.1,-0.1,0.542,-15.0,·
Cc1ccccc1N1CCN(C(=O)c2ccccc2NC(=O)C2CC=CCC2C(=O)O)CC1 (centres undefined),0.715,-10.2,-0.42,0.437,19.3,2.9
O=C(NCc1ccco1)C(c1cccs1)N(C(=O)C1COc2ccccc2O1)c1cccc(O)c1 (centres undefined),-7.18*,18.1,-0.44,-1.27,4.3,·
Cc1ccc(S(=O)(=O)NCCCN2CCOCC2)cc1C,-0.467,88.5*,·,-0.276,-1.5,-41.2
COc1ccccc1NC(=O)C(=O)N(c1cccnc1)C(C(=O)NC(C)(C)C)c1ccccc1 (centres undefined),-0.222,18.4,-0.13,-0.471,-13.7,·

# Screens deposited in PubChem BioAssay by several laboratories.
